“And” between values parts separate entries of the source, which are not always exact repeats. Equal values may be shown once. The campaign covered roughly 5,500 compounds. About 2,000 (36%) were called active. Roughly 18% stayed inconclusive and do not appear here. Cut-off read from the data, not from the text of the source: active = normalized growth mostly below about 0.91 (no sharp cut-off); inconclusive = no clear call, values can overlap the other calls; inactive = mostly above about 0.92. The list shows a part of the results.
Experiment: chemical genetic growth profiling, strain panel (AID 1159580);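 note: tested at 20 µM; growth read once vehicle control cultures reached saturation at 30 °C; 1 = growth at the plate median or of vehicle wells; lower values mean less growth of the strain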
Conditions: S. cerevisiae deletion strains, growth OD

Measured: normalized growth

CC(C)(C)NCC(O)COc1cccc2c1C[C@H](O)[C@H](O)C2 (stereo not given in full)
inactive: locus YAL021C, strain ccr4, active compounds read low 0.99 | locus YAL026C, strain drs2, active compounds read low 1.01 | locus YAL030W, strain snc1, active compounds read low 0.995 | locus YBL061C, strain skt5, active compounds read low 1 | locus YBR009C, strain hhf1, active compounds read low 0.999 | locus YBR021W, strain FUR4, active compounds read low 1.03 | locus YBR023C, strain chs3, active compounds read low 1.01 | locus YBR171W, strain sec66, active compounds read low 1.01 | locus YBR229C, strain ROT2, active compounds read low 1.01 | locus YBR231C, strain swc5, active compounds read low 1 | locus YBR279W, strain paf1, active compounds read low 1 | locus YCL011C, strain gbp2, active compounds read low 1 | locus YCL016C, strain dcc1, active compounds read low 1 | locus YCL029C, strain bik1, active compounds read low 0.997 | locus YCL061C, strain MRC1, active compounds read low 1.01 | locus YCL069W, strain vba3, active compounds read low 1 | locus YCR088W, strain abp1, active compounds read low 1 | locus YDL005C, strain med2, active compounds read low 1.01 | locus YDL035C, strain GPR1, active compounds read low 0.983 | locus YDL040C, strain nat1, active compounds read low 0.999 | locus YDL074C, strain BRE1, active compounds read low 1.06 | locus YDL101C, strain DUN1, active compounds read low 0.999 | locus YDL134C, strain PPH21, active compounds read low 1 | locus YDL185W, strain tfp1, active compounds read low 0.96 | locus YDL192W, strain arf1, active compounds read low 0.982 | locus YDR001C, strain nth1, active compounds read low 1.01 | locus YDR069C, strain doa4, active compounds read low 1 | locus YDR101C, strain arx1, active compounds read low 1.05 | locus YDR137W, strain rgp1, active compounds read low 1.01 | locus YDR150W, strain NUM1, active compounds read low 0.992 | locus YDR159W, strain sac3, active compounds read low 1 | locus YDR162C, strain NBP2, active compounds read low 0.964 | locus YDR195W, strain ref2 0.999 | locus YDR297W, strain sur2, active compounds read low 1 | locus YDR318W, strain mcm21, active compounds read low 0.979 | locus YDR334W, strain swr1, active compounds read low 1.02 | locus YDR335W, strain msn5, active compounds read low 1 | locus YDR388W, active compounds read low 0.989 | locus YDR392W, strain spt3, active compounds read low 1.01 | locus YDR502C, strain sam2, active compounds read low 0.99 | locus YEL003W, strain gim4, active compounds read low 1 | locus YEL037C, strain rad23, active compounds read low 1.01 | locus YEL061C, strain CIN8 (second series), active compounds read low 1.01 | locus YEL061C, strain CIN8, active compounds read low 0.999 | locus YER015W, strain faa2, active compounds read low 0.999 | locus YER016W, strain bim1, active compounds read low 1.01 | locus YER110C, active compounds read low 0.976 | locus YER111C, strain swi4, active compounds read low 1 | locus YER155C, strain BEM2 (second series), active compounds read low 0.997 | locus YER155C, strain BEM2, active compounds read low 0.999 | locus YER167W, strain BCK2, active compounds read low 0.996 | locus YFR010W, strain ubp6, active compounds read low 1.02 | locus YGL078C, strain dbp3, active compounds read low 0.989 | locus YGL086W, strain mad1, active compounds read low 1.02 | locus YGL167C, strain pmr1, active compounds read low 1 | locus YGL173C, strain kem1, active compounds read low 1.01 | locus YGL227W, strain vid30, active compounds read low 1.01 | locus YGL240W, strain doc1, active compounds read low 1 | locus YGL248W, strain PDE1, active compounds read low 1.01 | locus YGL253W, strain hxk2, active compounds read low 1.02 | locus YGR135W, strain pre9, active compounds read low 0.951 | locus YGR229C, strain SMI1, active compounds read low 0.989 | locus YGR252W, strain gcn5, active compounds read low 0.986 | locus YHR013C, strain ard1, active compounds read low 1.03 | locus YHR027C, strain rpn1, active compounds read low 1 | locus YHR030C, strain SLT2, active compounds read low 0.992 and 1.02 | locus YHR079C, strain IRE1 (second series), active compounds read low 0.987 | locus YHR079C, strain IRE1, active compounds read low 1.01 | locus YHR094C, strain hxt1, active compounds read low 0.995 | locus YHR129C, strain ARP1, active compounds read low 0.991 | locus YHR142W, strain chs7, active compounds read low 1.01 | locus YHR200W, strain rpn10, active compounds read low 0.987 | locus YIL066C, strain RNR3, active compounds read low 1 | locus YIL073C, strain SPO22, active compounds read low 0.883 | locus YIL125W, strain kgd1, active compounds read low 0.998 | locus YIR030C, strain dcg1, active compounds read low 0.984 | locus YJL092W, strain hpr5, active compounds read low 1.01 | locus YJL095W, strain BCK1 (second series), active compounds read low 1.01 | locus YJL095W, strain BCK1, active compounds read low 1.02 and 1.04 | locus YJL115W, strain asf1, active compounds read low 1.02 | locus YJL129C, strain trk1, active compounds read low 1 | locus YJL134W, strain LCB3, active compounds read low 0.989 | locus YJL154C, strain vps35, active compounds read low 0.995 | locus YJL164C, strain tpk1, active compounds read low 1 | locus YJL166W, strain qcr8, active compounds read low 1 | locus YJL168C, strain set2, active compounds read low 1 | locus YJL187C, strain SWE1 (second series), active compounds read low 1.01 | locus YJL187C, strain SWE1, active compounds read low 1.01 | locus YJR043C, strain POL32, active compounds read low 1 | locus YJR066W, strain TOR1, active compounds read low 1

From PubChem BioAssay AID1159580 (chemical genetic matrix, 2015)
